An excerpt weighted towards active compounds, which were near 8.8% of everything screened.
KB-3-1 tox = qHTS assay for MDR1-selective chemotherapeutics: Primary screen using the parental adenocarcinoma cell KB-3-1 | actives 1.4% (n = 400,000) | Potency, µM (series often up to 46.1 µM), most hits filed as cytotoxic | AID 1347075, 2019 | KB-3-1 viability, CellTiter-Glo ATP luminescence, 72 h; further: potency means the concentration at half of the fitted maximal effect; nearly all actives have a fitted effect of over 60% in size
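Cytotoxicity in the drug-sensitive parental line KB-3-1 was scored as loss of CellTiter-Glo luminescence following 72 h incubation with compound. Values come from curve fitting of normalized concentration-response data.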
HT1080 IDH1KD tx = qHTS for induction of synthetic lethality in tumor cells producing 2HG: qHTS for the HT-1080-IDH1KD cell line; HT-1080 IDH1 knockdown viability, ATP luminescence, 48 h; Potency, µM (titrated, usually from 46.1 µM), for the others: at the top dose activity, negative = toxicity, actives largely listed as cytotoxic; actives 2% (n = 360,000);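 further: potency means the concentration at half of the fitted maximal effect; 0% = DMSO wells and -100% = cell-free medium wells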
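Knockdown cells (IDH1KD HT-1080) received compounds 2 h after plating at 750 cells/well and were kept 48 h at 37 °C in 5% FBS RPMI. A CellTiter-Glo luminescence read gave % activity for curve fitting.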
HT1080-NT tox = qHTS for induction of synthetic lethality in tumor cells producing 2HG: qHTS for the HT-1080-NT fibrosarcoma cell line | HT-1080-NT fibrosarcoma viability, CellTiter-Glo ATP luminescence, 48 h | Potency, µM (highest dose often 46.1 µM), for inactives: at the top dose activity, negative = less viability, hits mostly cytotoxic | actives 1.6% (n = 360,000);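 further: NT is the 2HG producing partner of a matched IDH1 knockdown line; potency means the concentration at half of the fitted maximal effect; 0% = DMSO-treated cells and -100% = media-only wells without cells; nearly all actives have a fitted effect of over 55% in size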
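750 cells/well, RPMI + 5% FBS; 2 h settle, compound pin-transfer, 48 h at 37 degrees C. CellTiter-Glo 10 min RT, luminescence. Normalized to DMSO and media-only wells.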
IL-1B inflam inh = qHTS for Inhibitors of Inflammasome Signaling: IL-1-beta AlphaLISA Primary Screen. THP-1 LPS/ATP IL-1B secretion, AlphaLISA, 16 h; stronger effect = lower value. activity change, % at 57.5 µM. actives 4.7% (n = 360,000). AID 743279, 2014; in the data active means activity change below about -50%; inconclusive means mostly about -30% to -49%
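THP-1 cells pretreated 1 hr with compounds (up to 57.5 uM final), then stimulated with LPS (250 ng/mL final) plus ATP (1.25 mM final); secreted IL-1B measured by AlphaLISA after 16 hr, decreased signal indicating inhibition.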
KB-V1 cytotox = qHTS assay for MDR1-selective chemotherapeutics: Primary screen using the drug-selected MDR subline cells KB-V1; KB-V1 MDR cells viability, CellTiter-Glo, 72 h; Potency, µM (highest dose often 46.1 µM), most hits filed as cytotoxic; actives 3.4% (n = 400,000); further: potency means the concentration at half of the fitted maximal effect; nearly all actives have a fitted effect of over 60% in size
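Drug-selected KB-V1 cells, grown in DMEM lacking phenol red with 10% FBS, receive compound titrations; after three days at 37 degrees C, surviving cell ATP is quantified by CellTiter-Glo luminescence and responses normalized and curve-fitted.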
An asterisk follows results filed as active; i = inactive; ? = inconclusive; nt = no result given. Unless noted, the call rests on the fitted dose curve; in most records, active means well fitted curve in the direction sought with a large enough effect; inconclusive means small, poorly fitted or top-dose-only effect, or another doubt; inactive means no such curve, though single readings can be large; an effect the other way counts as inactive or inconclusive. Unless noted, on the % scale 0 is the no-effect control and ±100 the full control effect.

SMILES | KB-3-1 tox | HT1080 IDH1KD tx | HT1080-NT tox | IL-1B inflam inh | KB-V1 cytotox
CC(CC(=O)Nc1ccc2c(c1)c(=O)n(C)n2-c1cccs1)c1ccccc1 (stereo not drawn) | ? | 4.1µM* | ? | 28 | ?
c1nc(N2CCC(N3CCCC3)CC2)c2cc(-c3ccc4c(c3)OCO4)ccc2n1 | i | nt | nt | nt | i
CC(C)(C)NC(=O)C(c1ccccc1F)n1c(=O)c(-c2ccccc2)nc2ccccc21 (stereo not drawn) | i | -1% | 10% | -4 | i
CC(=O)Nc1cc2c(cc1NC(=O)Cn1nc(-c3ccc(F)cc3)ccc1=O)OCCO2 | i | 27% | 5% | 22 | i
O=C(Nc1ccc(F)cc1)C(c1ccccc1)N1CCN(c2ccncc2)CC1 (stereo not drawn) | i | 3% | -20% | -19 | i
CCSc1nnnn1-c1ccccc1 | i | 15% | 14% | 1 | i
Cc1ccc(S(=O)(=O)N(C)c2ccc(C(=O)NCc3cccnc3)cc2)cc1 | i | -19% | -2% | 44 | i
N#CC1=C(N)C2=CCCC[C@H]2[C@H](c2cccc(F)c2)C1(C#N)C#N | i | 16µM* | ? | -94* | i
CCOC(=O)Cc1ccc(Nc2nc(NCCOC)nc3ccsc23)cc1 | i | -17% | -1% | -28 | i
COc1ccc(C(=O)OCc2cc(=O)n3nc(C4CC4)sc3n2)cc1OC | i | nt | nt | nt | i
COc1ccccc1/C=N/NC(=O)c1cc2c(OC)c(OC)ccc2[nH]1 | ? | 4.1µM* | 7.3µM* | 32 | ?
CCOC(=O)C1CCN(C(=O)c2ccc(C)o2)CC1 | i | 16% | 9% | -1 | i
O=C(Nc1cccc(Cl)c1)OC1CCCCc2cccnc21 (stereo not drawn) | i | -22% | -1% | -80* | i
COC(=O)Cc1ccc(NC(=S)Nc2ccccn2)cc1 | i | 1% | 10% | 26 | i
CN1c2ccccc2C(O)=C(C(=S)Nc2ccc(F)c(Cl)c2)S1(=O)=O | 16µM* | -27% | ? | -3 | 16µM*
O=C(NCc1ccccc1)c1ncn[nH]1 | i | ? | 10% | 25 | i
O=C1CCCN1c1ccc(S(=O)(=O)N2CCC(c3ccccc3)CC2)cc1 | i | -27% | -5% | 4 | 2.6µM*
O=C(CN1C(=O)C(=O)N(Cc2ccco2)C1=O)Nc1ccccc1 | i | 8% | -4% | 24 | ?
COc1ccc(CC(N)c2csc(NC(=O)Nc3ccccc3-c3ccccc3)n2)cc1 (stereo not drawn) | ? | -9% | 15µM* | -58* | ?
COc1ccc(NC(=O)CSc2n[nH]c(C(C)C)n2)c([N+](=O)[O-])c1 | i | 2% | -3% | -67* | ?
CC1SC(C)C(=O)N(CC(=O)Nc2ccc([N+](=O)[O-])cc2)C1=O (stereo not drawn) | i | 12% | -1% | 16 | i
CN(C)CCN(C(=O)/C=C/c1cccs1)c1nc2ccc(F)cc2s1 | i | ? | ? | -66* | i
Cc1ccc2nc(N/N=C/c3ccco3)cc(C)c2c1 | i | -1% | -8% | -56* | ?
Cc1ccc(OCCCCn2ccnc2)c(Cl)c1 | i | -10% | -15% | -13 | 21µM*
CCC(=O)C1CCCN(C(=O)CCc2nnc(-c3ccc(C(C)=O)s3)o2)C1 (stereo not drawn) | i | 2% | 5% | 8 | i
SMILES | KB-3-1 tox | HT1080 IDH1KD tx | HT1080-NT tox | IL-1B inflam inh | KB-V1 cytotox
CCc1ccccc1NC(=S)/N=C(\N)Nc1nc(C)c2cc(C)ccc2n1 | ? | -29% | -9% | -101* | 6.5µM*
COc1ccccc1CNC(=O)COC(=O)c1cccc(-n2cnnn2)c1 | i | 16% | 4% | 44 | i
Cn1cccc1C(=O)NC(=O)COC(=O)c1ccc(S(C)(=O)=O)c([N+](=O)[O-])c1 | ? | ? | ? | -95* | ?
Cc1oc(-c2ccc(Cl)cc2)nc1CN1CCC(C(=O)NCc2cccnc2)CC1 | i | -18% | -17% | -58* | i
COCC(=O)OCC(=O)Nc1ccc(Cl)cc1[N+](=O)[O-] | i | 2% | 8% | 35 | i
CC(C)CCNC(=O)c1onc(CSc2nc3ccccc3[nH]2)c1C(=O)NCCC(C)C | i | 11% | 8% | -3 | i
Cc1ccc(S(=O)(=O)N2CCCCC2CCNC(=O)C(=O)NCC2CCCO2)cc1 (stereo not drawn) | i | -1% | -1% | ? | 5.8µM*
CC1(C)CC(Cc2ccc(C(F)(F)F)cn2)N(C(=O)OC(C)(C)C)C1 (stereo not drawn) | i | 19% | -3% | 1 | i
Cc1c(C(=O)N/N=C/c2ccc(N(C)C)cc2)[nH]c2ccc(Cl)cc12 | 5.8µM* | ? | 5.8µM* | 52 | 5.8µM*
O=C(NCc1ccccc1)Nc1cccn(Cc2ccccc2F)c1=O | i | -2% | -12% | 0 | 10µM*
CCOc1ccc(CCN2C(=O)C(=O)N([C@@H](Cc3ccccc3)CN3CCC[C@H]3CN3C(=O)C(=O)NC[C@@H]3Cc3ccccc3)C[C@@H]2Cc2ccc(O)cc2)cc1 | ? | ? | ? | -64* | i
O=C(CN1CCN(c2ccc(O)cc2)CC1)Nc1cc(S(=O)(=O)N2CCCCC2)ccc1Cl | i | -17% | ? | -16 | 8.2µM*
O=C(NCc1cccnc1)/C(=C/c1ccc(-c2cccc(C(F)(F)F)c2)o1)NC(=O)c1ccccc1 | i | -28% | -15% | 8 | 16µM*
CN(C)S(=O)(=O)c1cccc(C(=O)Nc2ccccc2[N+](=O)[O-])c1 | i | ? | -29% | ? | i
CC(C)(C)NC(=O)C(c1ccc(F)cc1)N(Cc1ccco1)C(=O)c1csnn1 (stereo not drawn) | i | -5% | -5% | -29 | i
O=C(C=Cc1ccco1)c1ccc([N+](=O)[O-])cc1 | i | 15% | 6% | -25 | i
CN1c2ccccc2Oc2nnc(N3CCN(Cc4ccccc4)CC3)cc21 | i | -23% | 1% | -96* | i
COc1ccc([C@@H]2CC=C(C(=O)O)[C@H](c3ccccc3F)N2S(=O)(=O)c2ccccc2C)cc1 | i | 2% | 2% | -10 | ?
Cc1ccc(N(CC(=O)NC2CCCC2)C(=O)CCC(=O)Nc2nccs2)c(C)c1 | i | -14% | -11% | -54* | ?
CNc1ccc(/C=C/c2ccccc2)cc1 | ? | nt | nt | nt | i
CCOc1ccc(CCNC(=O)Nc2ccccc2C)cc1OCC | i | 1% | 1% | 10 | ?

Compound activity as filed in PubChem.
